Compound activity (PubChem BioAssay)
VDR inhibitor: vitamin D3 receptor (human) inhibition | VDR-SRC2-3 peptide fluorescence polarization, 2 h | 0.93% of 400,000 active | Potency, µM, hits mostly inhibitors | P11473 | AID 504847
Target sequence (P11473 whole entry, looked up): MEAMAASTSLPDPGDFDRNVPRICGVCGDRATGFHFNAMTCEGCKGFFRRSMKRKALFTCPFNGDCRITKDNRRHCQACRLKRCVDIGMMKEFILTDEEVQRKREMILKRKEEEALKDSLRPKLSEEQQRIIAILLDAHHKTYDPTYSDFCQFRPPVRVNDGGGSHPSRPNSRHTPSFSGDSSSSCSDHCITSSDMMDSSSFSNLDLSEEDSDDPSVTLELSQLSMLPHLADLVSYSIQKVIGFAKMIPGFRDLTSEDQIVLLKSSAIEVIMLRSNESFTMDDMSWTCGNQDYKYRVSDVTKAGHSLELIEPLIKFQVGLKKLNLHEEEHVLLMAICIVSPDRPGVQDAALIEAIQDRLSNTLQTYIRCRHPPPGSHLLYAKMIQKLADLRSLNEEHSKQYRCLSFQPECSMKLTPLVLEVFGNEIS
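Reagent solutions, kept cold and dark, are dispensed first; compounds are then pinned in at 23 nl, plates briefly spun, and incubated 2 h at ambient temperature. Inhibition of VDR–SRC2-3 peptide binding is read by fluorescence polarization.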
PLK1 PBD inh: blocks phosphopeptide binding to human PLK1 polo-box domain; P53350; Plk1 PBD binding of FITC phosphopeptide, fluorescence polarization; Potency, µM, usual class: inhibitors; 2.8% of 360,000 active; AID 720504; also: series mostly up to about 57 µM; nearly all actives have a fitted effect of over 65% in size
TSHR antag: antagonists of human thyroid stimulating hormone receptor; TSHR-expressing cells, TSH-stimulated cAMP HTRF, 2 h; active compounds read low; AID 504810; P16473; 0.2% of 330,000 active; activity change, negative = inhibition, % at 11.5 µM;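 active = activity change below a set negative limit, meaning inhibition stronger than a set level, cut at about -70% in these data; inconclusive = activity change between two set negative limits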
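Freshly harvested TSHR cells receive pin-tooled compound, then EC80 TSH at 4nM final. After 2 hours at 37 deg C, antibody in lysis buffer and cAMP-d2 are added; 30 minutes at ambient temperature precede the HTRF read.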
TSG101-PTAP inh: blocks PTAP/TSG101 interaction to inhibit HIV-1 budding. Potency, µM (doses to about 115 µM), hits mostly inhibitors. 340,000 tested, under 10 active. Q99816. Fluorescence polarization, FITC-PTAP peptide / Tsg101 binding; active = well fitted inhibition curve with a large enough effect in the main read-out, with a control signal flat, not every such curve was filed as active; inconclusive = small, poorly fitted or top-dose-only effect, or effect the other way, or a change in a side signal; inactive = no such curve, though single readings can be large or run the other way
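Fluorescence anisotropy tracks displacement of a FITC-tagged PTAP peptide (50 nM) from the Tsg101 binding domain (10 uM), following a 20 min room-temperature incubation at pH 7.5.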
uPA generation: cell surface uPA generation inhibition; 0.31% of 330,000 active; cell surface uPA generation assay, qHTS; Potency, µM (highest dose often 38.3 µM), actives largely listed as inhibitors; active = well fitted inhibition curve with a large enough effect; inconclusive = small, poorly fitted or top-dose-only effect; inactive = no such curve, though single readings can be large or run the other way; tested in mouse RAW 264.7 cells; also: nearly all actives have a fitted effect of over 55% in size
Hits are given with their value; - = inactive; ? = inconclusive; . = not tested or not shown. The list is not random: actives were taken first. Their share in the collection is about 3.1%. Unless noted, calls follow the shape of the dose curve; as a rule, active = well fitted curve in the direction sought with a large enough effect; inconclusive = small, poorly fitted or top-dose-only effect, or another doubt; inactive = no such curve, though single readings can be large; an effect the other way counts as inactive or inconclusive.

SMILES	VDR inhibitor	PLK1 PBD inh	TSHR antag	TSG101-PTAP inh	uPA generation
CCOC(=O)C1Nc2ccc(C(=O)O)cc2C2C=CCC12 (stereo not drawn)	16µM	3µM	-	-	-
COCCCNc1nc2c(c(=O)[nH]c(=O)n2C)n1CC(O)COc1ccccc1C (stereo not drawn)	-	24µM	-	-	-
CCCCN(CC)Cc1c(O)ccc2c(-c3ccccc3)cc(=O)oc12	-	26.7µM	-	-	-
N#CCC(=O)Nc1ccc(C(=O)OCC(=O)c2ccc3c(c2)OCCO3)cc1	-	11.9µM	-	-	-
Cc1cc(C(=O)COC(=O)c2ccc[nH]c2=O)c(C)n1-c1ccccc1F	-	-	-	-	2.8µM
CN(C(=S)NC(=O)C1CCCC1)c1ccccc1	.	29.9µM	.	.	.
Oc1ccc(/C=N/n2c(COc3ccccc3)n[nH]c2=S)cc1O	-	21.2µM	-	-	-
COc1ccc(C(=O)Nc2ccc(-c3cc(C(F)(F)F)nn3-c3ccccc3)cc2)cc1OC	-	.	.	.	.
COc1ccc(CC2=C(O)c3ccccc3C(=O)C2=O)cc1	?	?	-	-	-
CC(Cc1nnc(N)s1)c1ccccc1 (stereo not drawn)	-	?	-	-	-
CCN(CC)CCSc1nc2ccccc2c(=S)n1-c1ccccc1	-	23.8µM	-	-	-
O=C1CSC2(C(=O)N(Cc3cccc(C(F)(F)F)c3)c3ccccc32)N1c1ccc(F)c(F)c1 (stereo not drawn)	-	.	.	.	.
Cc1cc(O)c2ccccc2c1O	35µM	.	.	.	.
CC(=O)CSc1ncnc2c1cnn2-c1ccccc1	?	23.8µM	-	-	-
Cc1ccccc1Nc1nc(-c2ccccc2)c(C(=O)Nc2cccnc2)s1	-	29.9µM	-	-	-
CN(Cc1ccco1)c1cc(-c2ccc3c(c2)OCO3)ncn1	22.4µM	.	.	.	.
CCN1C(=O)/C(=C\C=C2/C=CC=CN2CC)SC1=S	?	-	-	-	-
O=C(O)C1Sc2[nH]c(=O)sc2C2c3cc(Br)ccc3OC(=O)C12 (stereo not drawn)	?	29.9µM	-	-	-
CCCCN=Cc1sc2ccc(OCC)cc2c1O	?	26.7µM	-	-	-
CCOC(=O)c1cn2ccc(C)cc2n1	-	27µM	-	-	-
Cn1nc(C(=O)O)c(=O)n(C)c1=O	-	26.7µM	.	-	-
CCN1C(=O)C(=O)c2cc(C)ccc21	-	-	-	-	?
C=CCOc1c(Cl)cc(CNCCCN2CCOCC2)cc1OC	?	21.2µM	-	-	-
COC(=O)c1ccc(NC(=O)CC2C(=O)N(c3cccc(F)c3)C(=O)N2CC(C)C)cc1 (stereo not drawn)	-	.	.	.	.
COC(=O)c1c(NC(=O)C(C)(C)C)sc2c1C(C(=O)OC)CC2 (stereo not drawn)	-	-	-	-	-
SMILES	VDR inhibitor	PLK1 PBD inh	TSHR antag	TSG101-PTAP inh	uPA generation
CCOC(=O)CSc1n[nH]c(=S)s1	-	27µM	-	-	-
CC(=O)Nc1sc(C)c(C)c1C(=O)OC(C)C	-	27µM	-	-	-
COc1cc(NC(=O)c2cccc3c(-c4cnn(C)c4)coc23)cc(OC)c1OC	.	-	.	.	.
Cc1ccc(S(=O)(=O)CC(=O)Nc2sc3c(c2C(N)=O)CCCC3)cc1	-	.	.	.	.
O=C(Oc1ccc2ccc(O)cc2c1)C1CCCCC1	?	4.2µM	-	-	-
CC[C@H](C)/C=C/C1=CC2=C(Cl)C(=O)[C@@]3(C)OC(=O)C(C(=O)[C@H](C)[C@@H](C)O)=C3C2=CO1	?	6µM	.	-	?
O=C(CCC(C(=O)c1ccccc1)c1ccccc1)c1ccccc1 (stereo not drawn)	.	-	.	.	.
CC(C)C(C(=O)O)N1C(=O)/C(=C/c2ccc(Br)cc2)SC1=S (stereo not drawn)	5µM	.	.	.	.
CCOC(=O)C1CCCN(C2=NC(=O)/C(=C/c3ccc(OC)cc3OC)S2)C1 (stereo not drawn)	?	18.9µM	-	-	-
Fc1ccc(-c2nc3ccncc3[nH]2)cc1	-	?	-	-	-
COC(=O)c1cc(=O)n(Cc2ccco2)c(=Nc2ccc(F)cc2)s1	?	-	-	-	?
COc1ccc(/C=C/c2cc(OC)c(OC)cc2CC[N+](C)(C)C)cc1	-	.	.	.	.
COc1ccc(C(=O)NNC(=O)c2snnc2C)cc1	-	-	-	-	-
CC(=O)N1CCc2c(sc(NC(=O)Cc3ccc(C)cc3C)c2C#N)C1	?	27µM	-	-	-
CCOC(=O)c1[nH]c2ccc(OC)cc2c1NC(=O)c1ccc2c(c1)OCO2	-	-	-	-	-
CC(=O)c1cccc(NC(=O)c2cc(=O)[nH]c3ccccc23)c1	-	19µM	-	-	-
S=c1nc(-c2ccc(Cl)cc2)[nH][nH]1	-	37.7µM	-	-	-
COc1cc(C(=O)Nc2nc(C)c(Cc3ccc4c(c3)OCO4)s2)cc(OC)c1OC	?	9.5µM	-	-	?
CCOC(=O)C1=C(CN2CCN(c3ccc(OC)cc3)CC2)NC(=O)NC1c1ccc(OC)cc1 (stereo not drawn)	-	.	.	.	.
Cc1ccoc1C(=O)NCCCNC(=O)c1occc1C	?	27µM	-	-	-
COc1ccc(S(=O)(=O)NCCc2cn3nc(C)c(C)nc3n2)cc1F	-	-	-88	-	-
COc1ccccc1NS(=O)(=O)c1cc(NC(=O)c2cccs2)ccc1N1CCCCC1	-	-	-	-	-
COc1ccc(-c2cnc3c(NC(C)=O)cc(-c4ccsc4)cn23)cc1OC	.	24µM	.	.	.
Cc1ccc(C)c(S(=O)(=O)N2CCN(C(=O)CCNC(=O)c3ccc(Br)cc3)CC2)c1	-	-	-	-	-
O=C(O/N=C1/CCSc2ccccc21)c1ccc(F)cc1	-	-	-	-	.
SMILES	VDR inhibitor	PLK1 PBD inh	TSHR antag	TSG101-PTAP inh	uPA generation
CCC(=O)N[C@@H]1Cc2ccccc2[C@@H](c2ccccc2)C1	-	.	.	.	.
O=C(C1CCC(CNc2nc(=S)[nH]c3ccccc23)CC1)N1CCN(c2ccc(F)cc2)CC1 (stereo not drawn)	-	21µM	-	-	-
COc1ccc(C2NS(=O)(=O)N=C2N)cc1 (stereo not drawn)	-	18.9µM	-	-	-
Cc1cc(C)cc(NC(=O)CN(c2ccc(F)cc2)S(C)(=O)=O)c1	?	10.6µM	-	-	-
COc1ccccc1NC(=O)COC(=O)C1CCCC1	-	-	-	-	-
O=C1CCCCC1C1(O)C(=O)Nc2ccccc21 (stereo not drawn)	.	-	.	.	.
Nc1nc(SCc2ccccc2)ns1	-	?	-	-	-
Cc1ccc(S(=O)(=O)/N=C2\C=C(NS(=O)(=O)c3ccccc3)C(=O)c3ccccc32)c(C)c1	-	19µM	.	-	-
Cc1ccc(N2C(=O)CC(Sc3ncn[nH]3)C2=O)cc1C (stereo not drawn)	-	29.9µM	-	-	-
Cc1cccc(Nc2c([N+](=O)[O-])c(=O)n(C)c3ccccc23)c1	?	27µM	-	-	-
